This is an account of results in PubChem BioAssay (NCATS).

Results filed as inconclusive are left out. Entries that show only a call come without a potency. Calls of active or inactive are those of the source. Calls follow the shape of the dose curve; as a rule, active = well fitted cell-killing curve with a large enough effect; inconclusive = small, poorly fitted or top-dose-only effect; inactive = no such curve, though single readings can be large or run the other way.
Potency is read from the fitted curve at half-maximal effect.

The nature of this experiment: qHTS of pediatric cancer cell lines to identify multiple opportunities for drug repurposing: Primary screen for OHS-50 cells (AID 1347103). Also: nearly all actives have a fitted effect of over 40% in size. The note with it: OHS-50 osteosarcoma viability, CellTiter-Glo luminescence, 48 h; series mostly up to 57.3 µM. An outline of the steps:
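Cells (500-1,000/well) rested 5 h, then received compounds for 48 h; metabolically active cells were measured by CellTiter-Glo luminescence. Final concentrations spanned up to 46 µM (MIPE, 11-point) or 0.59 nM-46 µM (NPC, 8-point) in primary screens, 11-point in follow-ups.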
As to `NS(=O)(=O)c1cc2c(cc1Cl)NC(CSCc1ccccc1)=NS2(=O)=O`, the Potency entry is “inactive”.
To `O=C1NC(=O)[C@@]2(CCOc3ccc(F)cc32)N1` belongs “inactive”; to `CC[N+](CC)(CC)CCOc1ccc(/C=C/c2ccccc2)cc1`, 3.47 µM (active); to `Cc1ccc(C(C)C)cc2c(C)ccc1-2`, “inactive”.
`Cc1c(Cl)cccc1Nc1ccccc1C(=O)O`: the Potency result was “inactive”.
The same measure for `O=c1cc(CO)occ1O`: “inactive”.
To `C#CCN(C)Cc1ccccc1` belongs “inactive”; to `CN(C)CCOC(C)(c1ccccc1)c1ccccn1` (configuration not stated), “inactive”.
For the compound `CCCOC(=O)c1ccccc1`, the Potency result was “inactive”.
As for `CC1=C(CC(=O)O)c2cc(F)ccc2/C1=C\c1ccc(S(C)=O)cc1` (configuration not stated), the Potency result was “inactive”.
As for `C[C@H](NC(CCc1ccccc1)C(=O)O)C(=O)N1CCC[C@H]1C(=O)O` (some centres not stated), the Potency entry is “inactive”.
`CC(C)C(=O)c1c(C(C)C)nn2ccccc12`: the Potency entry is “inactive”.
Consider `C=Cc1c(C)c2cc3[nH]c(cc4nc(cc5nc(cc1[nH]2)C(C)=C5CCC(=O)O)C(CCC(=O)O)=C4C)c(C)c3C=C`, for which the Potency entry was “inactive”.
In the case of `O=C(O)[C@@H]1CSCN1`, the Potency entry was “inactive”.
As to `CC(=O)Nc1ccc(/C=N/NC(N)=S)cc1`, the Potency entry was “inactive”.
In the case of `NC1CCN(c2cccc(Cl)n2)CC1`, the Potency entry is “inactive”.
`C=CCn1c(=O)n([C@@H]2O[C@H](CO)[C@@H](O)[C@H]2O)c2nc(N)[nH]c(=O)c21`: the Potency result is “inactive”.
As to `Cc1cccc(C)c1NC(=O)CN(CC(=O)O)CC(=O)O`, the Potency result is “inactive”.
To `COc1ccc(S(=O)(=O)Nc2nnc(CC(C)C)s2)cc1` belongs “inactive”.
As to `CC(C)(C)C(=O)NCCCC(=O)O`, the Potency result was “inactive”.
For the compound `C[C@@H](O)[C@H](N)C(=O)O`, the Potency result is “inactive”.
`CC(O)CN(CCN(CC(C)O)CC(C)O)CC(C)O` (configuration not stated): the Potency entry is “inactive”.
